# In the library only some 8.5% were active in any assay of this set; here they are far more common.
# Sfp PPTase inh: inhibitors of Bacillus subtilis Sfp phosphopantetheinyl transferase; Q9F4F7; Biochemical Sfp PPTase activity, qHTS; Potency, µM, without a hit: largest response in the series, negative = inhibition, actives largely listed as inhibitors; actives 3.5% (n = 310,000); active = well fitted curve in the direction sought with a large enough effect; inconclusive = small, poorly fitted or top-dose-only effect, or another doubt; inactive = no such curve, though single readings can be large; an effect the other way counts as inactive or inconclusive;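 also: the enzyme is Sfp with the accession as filed and its product quenches rhodamine fluorescence; potency is read from the fitted curve at half-maximal effect; 0% = enzyme reaction without inhibitor and -100% = no enzyme wells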
#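 Sfp 15 nM + cpd, 15 min RT; start w/ rhodamine-CoA 5 uM, BHQ-2-YbbR 12.5 uM (final); 50 mM Hepes pH 7.6, 10 mM MgCl2, 0.01% NP-40, 0.01% BSA; read 525/598 nm at 0 and 30 min.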
# NPSR antag: blocks cAMP signaling of the human neuropeptide S receptor; Q6W5P4; CHO-NPSR cells, cAMP TR-FRET, antagonist mode; Potency, µM (titrated, usually from 38.3 µM), for the others: top-dose activity change, negative = inhibition, hits mostly inhibitors; actives 1% (n = 220,000); active = well fitted curve in the direction sought with a large enough effect; inconclusive = small, poorly fitted or top-dose-only effect, or another doubt; inactive = no such curve, though single readings can be large; an effect the other way counts as inactive or inconclusive; also: potency is read from the fitted curve at half-maximal effect; nearly all actives have a fitted effect of over 50% in size
# Target sequence (Q6W5P4 whole entry, looked up): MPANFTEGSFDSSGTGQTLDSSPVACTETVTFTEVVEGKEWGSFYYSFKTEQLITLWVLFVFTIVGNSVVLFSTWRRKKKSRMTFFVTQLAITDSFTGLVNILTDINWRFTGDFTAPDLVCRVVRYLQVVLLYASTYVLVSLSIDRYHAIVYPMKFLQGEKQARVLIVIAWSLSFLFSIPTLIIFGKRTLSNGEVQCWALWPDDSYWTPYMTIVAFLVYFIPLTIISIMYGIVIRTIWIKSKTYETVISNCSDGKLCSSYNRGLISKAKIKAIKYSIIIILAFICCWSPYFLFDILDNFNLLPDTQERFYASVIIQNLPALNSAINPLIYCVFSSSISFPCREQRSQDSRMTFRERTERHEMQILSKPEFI
# RGS12 GoLoco inh: blocks human Gai1 binding to RGS12 GoLoco peptide, red readout; P63096; Potency, µM (top dose mostly 61.6 µM), without a hit: at the highest dose activity, negative = inhibition, most hits filed as inhibitors; Gai1:RGS12 GoLoco peptide FP, rhodamine, 10 min; actives 0.44% (n = 230,000); active = well fitted inhibition curve with a large enough effect, not every such curve was filed as active; inactive = no such curve, though single readings can be large or run the other way; also: potency is read from the fitted curve at half-maximal effect; nearly all actives have a fitted effect of over 30% in size
# ALDH1A1 block: ALDH1A1 (human) enzyme inhibition; P00352; Purified ALDH1A1, NADH fluorescence, propionaldehyde substrate; Potency, µM (highest dose often 75.3 µM), for the others: at the top dose activity, negative = inhibition, most hits filed as inhibitors; actives 7.3% (n = 220,000);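 also: potency is read from the fitted curve at half-maximal effect; plate controls were no enzyme wells and a reference inhibitor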
# FBPA coupling cs: coupling enzyme interference in Giardia aldolase counter-screen; actives 0.67% (n = 290,000); activity change, negative = inhibition, % at 58.2 µM, hits read low; coupling enzyme system counterscreen, AmpLite Red fluorescence; in the data active = activity change below about -30%
#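 Final compound at 57.5 uM, incubated 10 min at RT with coupling enzyme reagent (glyceraldehyde-3-phosphate), then 20 min with substrate and AmpLite Red detection. Fluorescence read at 525/598 nm; tests interference with the coupling assay, not aldolase inhibition.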
# JMJD2E inh: inhibitors of human JMJD2E histone demethylase | actives 1.6% (n = 230,000) | Potency, µM (top dose mostly 57.1 µM), without a hit: at the top dose activity change, negative = inhibition, most hits filed as inhibitors | B2RXH2 | JMJD2E catalytic domain, FDH-coupled NADH fluorescence (FDH is formaldehyde dehydrogenase);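 also: potency is read from the fitted curve at half-maximal effect; 0% = wells with enzyme and -100% = buffer wells without enzyme; nearly all actives have a fitted effect of over 50% in size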
# * marks the source's active call; other numbers are inactive results; ? = inconclusive; / = no result given; [ ] = dose if it differs, or a comment. Unless noted, calls follow the shape of the dose curve; as a rule, active = well fitted inhibition curve with a large enough effect (not every such curve was filed as active); inconclusive = small, poorly fitted or top-dose-only effect, or another doubt; inactive = no such curve, though single readings can be large or run the other way. Unless noted, % is scaled to controls: 0 for no effect and ±100 for the full control effect.
SMILES,Sfp PPTase inh,NPSR antag,RGS12 GoLoco inh,ALDH1A1 block,FBPA coupling cs,JMJD2E inh
O=C(CSc1ccccc1)Nc1nnc(C2CC2)s1,1%,/,/,/,1,/
O=C(CCCc1ccccc1)N1CCN(c2ccc([N+](=O)[O-])cc2)CC1,2%,?,6%,22µM*,1,-1%
Cc1ccsc1/C=C/C1=Cc2c(sc(NC(=O)CSc3n[nH]c(N)n3)c2C#N)C(C)(C)C1,40µM*,-27%[46.1 µM],236%,?,-4,2%
Cc1sc2c(c1C)CN(Cc1ccncc1)CN2C(=O)c1ccco1,-16%,-20%[46.1 µM],85%,25µM*,-3,?
O=C1C2C(c3ccccc3)CC=CC2C(c2cccc([N+](=O)[O-])c2)N1Cc1ccccc1 (stereo not drawn),11%,/,/,/,3,/
Cc1nn(C)c(C)c1CCC(=O)N1CCCC(N2CCN(c3ccc(F)cc3)CC2)C1 (stereo not drawn),10%,/,/,/,-3,/
c1ccc(OCCCCn2cnc3ccccc32)cc1,10%,3%[46.1 µM],8%,10%,0,8%
Cc1c(CC(=O)O)c(=O)oc2c(C)c3occ(-c4ccc(F)cc4)c3cc12,35µM*,/,/,/,1,/
CCOc1ccc(S(=O)(=O)N2CCC(C(=O)NCc3cccnc3)CC2)cc1C,8%,/,/,/,0,/
Cc1ccc(-n2nc(C)c3c2OC(N)=C(C#N)C3c2ccncc2)cc1 (stereo not drawn),3%,-22%[46.1 µM],6%,?,-1,1%
Cc1ccc(NC(=O)COC(=O)c2cc(C)nc3ccccc23)c([N+](=O)[O-])c1,25%,10%[46.1 µM],/,9%,0,-5%
CC(Oc1ccc([N+](=O)[O-])cc1)C(=O)NCC1CCCO1 (stereo not drawn),17%,/,/,/,/,/
CCOCCc1nnc(NC(=O)CS(=O)(=O)c2ccc(C)cc2)s1,3%,/,/,/,0,/
COc1ccc(OC)c(NC=C2C(=O)OC(C)(C)OC2=O)c1,?,-5%[46.1 µM],4%,0.18µM*,-14,1%
CCC1(CC)NC(=O)N(CC(=O)OCn2nnc3ccccc3c2=O)C1=O,6%,-4%[46.1 µM],-15%,13µM*,2,6%
COc1ccccc1Oc1nnnn1-c1ccc(C(N)=O)cc1,3%,-1%[46.1 µM],4%,13µM*,2,-5%
COc1ccc(CC(=O)N2CCN(c3ccccc3)CC2)cc1,7%,/,/,/,1,/
CC(C)Cn1cnc2c1c(=O)[nH]c(=O)n2Cc1ccccc1,10%,/,/,/,1,/
c1ccc(CNc2nc(-c3ccoc3)nc3ccccc23)cc1,-19%,/,21%,32µM*,1,/
COc1ccc(CCNC(=O)C2CCN(C(=O)c3cccs3)CC2)cc1,13%,-3%,1%,0.4µM*,0,4%
Cn1c(=O)c2ccccc2n2c(=S)[nH]nc12,50µM*,/,/,/,0,/
CC(=O)Nc1ccc(-c2cc(NC(C)=O)n(-c3ccccc3)n2)cc1,4%,-4%[46.1 µM],/,5%,-4,-7%
CN(c1ccc(O)cc1)c1nc(-c2cccs2)cs1,-2%,1%,-2%,7%,2,3%
CCn1nc(C)c(CNC(=O)c2cc(COc3ccc(F)cc3Cl)on2)c1C,-19%,8%,6%,/,3,2%
O=C(O)CCN1CC2([N+](=O)[O-])C=CC(=O)C([N+](=O)[O-])(C1)C2CC(=O)c1ccccc1 (stereo not drawn),?,17%,-6%,?,-52*,5%
CCCc1nnc(NC(=O)CCC(=O)NC2CCCC2)s1,12%,/,/,/,/,/
COCCCNS(=O)(=O)c1ccc(OC)c(Cl)c1Cl,13%,-7%[46.1 µM],-4%,10µM*,1,-1%

# Bioassay records as filed in PubChem.
